Source: PubChem BioAssay
Rows were chosen to be rich in hits. Some 3.5% of all compounds tested hit in one or more screens of this group.
Pf apPOL block: Pf-apPOL inhibitors, biochemical, fluorescence. Plasmodium falciparum apicoplast DNA polymerase (apPOL). Recombinant Pf-apPOL, molecular beacon fluorescence, 1.5 h. inhibition, % at 10 µM. hit rate 0.25% among 210,000
mHTT CaM bind: mutant huntingtin-calmodulin interaction inhibitors – biochemical, AlphaScreen, primary screen | inhibition, % at 15 µM | AlphaScreen His-mHTT/GST-CaM binding, luminescence | hit rate 3.6% among 190,000 | P42858;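 note: 0% = both proteins with DMSO and 100% = one protein alone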
An asterisk follows results filed as active; x = not tested or not shown. Cut-off read from the data, not from the text of the source: active = inhibition above about 50%; inactive = the rest.

SMILES	Pf apPOL block	mHTT CaM bind
COc1ccc2c(c1)c(CC(=O)NCc1cccnc1)c(C)n2C(=O)c1ccc(Cl)cc1	-4	58*
O=C1CC(c2ccccc2)CC2=C1C(c1ccc(F)c(Br)c1)Nc1ccccc1N2 (centres undefined)	-5	59*
CCOc1cc(C=O)c(Br)cc1OCc1ccccc1	6	-5
COC(=O)[C@H](C(C)C)N(CCc1cn(Cc2ccc(C)cc2)nn1)S(=O)(=O)c1ccccc1Br	-7	-1
OCCCn1c(-c2ccc(Br)cc2)csc1=Nc1ccccc1	5	59*
Cc1cccc2c3c([nH]c12)CCC(NC(=O)CC(C)C)C3 (centres undefined)	-4	47
Oc1cccc(CNc2ccc(F)c(Cl)c2)c1	-5	19
CC1CC(=O)C2=C(C1)OC(N)=C(C#N)C2c1cccc(F)c1 (centres undefined)	-2	-7
Cc1cc(O)c2c(c1)C(=O)c1cc(O)cc(O)c1C2=O	-68	x
O=C(NC1CCCc2ccccc21)C1CCN(S(=O)(=O)N2CCCCCC2)CC1 (centres undefined)	-6	-3
Cc1[nH]c2ccccc2c1-c1csc(-c2cccnc2)n1	0	33
CN(Cc1ccccc1)C(=O)c1cc2c(n1C)CCN(Cc1cccc(F)c1)C2	-5	59*
Cc1cc(C)cc(OCC(=O)N2N=C(c3ccc(Cl)cc3)CC2(O)C(F)(F)F)c1 (centres undefined)	-1	90*
COc1ccc(-c2csc(/C(C#N)=C/c3ccc(O)c(O)c3)n2)cc1OC	11	81*
CC(C)C(=O)NC(c1ccc(N(C)C)cc1)c1ccc2cccnc2c1O (centres undefined)	-1	100*
COc1ccccc1C1=N/C(=C\c2ccccc2[N+](=O)[O-])C(=O)O1	-2	-5
COc1ccc(NC(=O)C2CC(=O)N(CCc3c[nH]c4ccc(Cl)cc34)C2)cc1 (centres undefined)	-5	87*
COCCNC(=O)C1CCN(Cc2cc3ccccc3n2Cc2cccc(C)c2)CC1	5	60*
CC1=C(C(=O)Nc2cccc(C(F)(F)F)c2)C2(CCCCC2)OC1=O	-1	14
CCn1cc(/C=C2\C(=O)NC(=O)N(c3ccc(Br)cc3)C2=O)c2ccccc21	-5	11
CC(=O)N(C)CC(=O)N1N=C(c2ccc(C)c(C)c2)CC1c1ccccc1 (centres undefined)	-2	54*
O=C(c1ccco1)N1CCN(CC(=O)N2CCCc3c2c(=O)oc2ccc(O)cc32)CC1	8	1
CCCCCCC(=O)N1C/C=C\C(c2ccc(OC)cc2)N(Cc2ccc(F)cc2)C(=O)C1 (centres undefined)	-4	62*
CCN(C)c1nc(-c2ccccc2Cl)c2c(N)n(-c3ccccc3)nc2n1	0	20
CCc1cccc2c3c([nH]c12)CCC(NC(=O)CC1C=CCC1)C3 (centres undefined)	10	57*
SMILES	Pf apPOL block	mHTT CaM bind
Cc1cc(C)n(-c2cc(N3CCCC(C(=O)Nc4cccc(C(F)(F)F)c4)C3)ncn2)n1 (centres undefined)	0	-15
Cn1cc(-c2ccncc2)cc1C(=O)NCc1cccc(F)c1	-9	10
COC(=O)c1ccccc1S(=O)(=O)N1CCC(c2noc(-c3ccccc3C)n2)CC1	-2	-30
c1ccc(OCCC2CCNCC2)cc1	-4	-2
COCCN(Cc1ccsc1)C(=O)C1(c2cccs2)CCCC1	-4	-20
O=C(NC(c1cccc([N+](=O)[O-])c1)c1cc(Cl)c2cccnc2c1O)c1cccnc1 (centres undefined)	-6	79*
Cc1cccc(OCC(=O)N2CCC3(CC2)NC(=O)N(Cc2ccc(F)cc2)C3=O)c1	-5	29
COc1ccc(NC(=O)c2ccc(-c3cccc(Cl)c3)o2)cc1OC	-5	27
O=C(NCc1ccccc1)N1CC2CCCN2c2ccccc21 (centres undefined)	0	83*
COC(=O)c1cccc(C(=O)Nc2ccc(C)c(F)c2)n1	0	-6
Cn1c(C2CCN(C(=O)c3cccc(C(F)(F)F)c3)C2)nc2ccncc21 (centres undefined)	-6	5
O=C(Nc1cnc(N2CCCCC2)nc1)c1ccc(Cl)cc1	-2	-3
CCN(C)c1nc(-c2cccc(F)c2)c2c(N)n(-c3cccc(F)c3)nc2n1	2	57*
CCOC(=O)C1CCN(C(=O)c2ccc(-n3nc(C)c4c3CC(C)(C)CC4=O)cc2)CC1	-1	4
COc1cc(C=O)ccc1OCCCCOc1ccc(F)cc1	-7	-36
O=C(Cc1ccccc1Cl)Nc1nnc(C2CC(=O)N(c3ccccc3)C2)o1 (centres undefined)	0	51*
CCOc1ccccc1NC(NC(=O)c1ccco1)C(=O)c1ccc(Cl)cc1 (centres undefined)	-4	43
COCCOC(=O)c1c2c(n3ccccc13)C(=O)c1ccccc1C2=O	-12	13
CC(=O)Nc1ccc(Nc2nc(-c3ccc(Cl)cc3)cs2)cc1	-3	76*
N#C/C(=C\c1ccc(Br)cc1)c1nc(C2CC2)cs1	-3	-41
